# In the supplement of paper PMC6555819:
# Key:
# Experiment in all cases: PBM binding z-score (relative to random genomic background probes); higher = stronger binding; sequences stand for … in GC…GCGATTGACAGCGTAGAATGAAGG
# [1] = system: RARb homodimer (NR concentration 270 nM)
# Summary of the method: (§1)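 Probes were double-stranded and carried 34-nt variable regions with direct-repeat seeds, single-nucleotide variants, half-site ablations and random human genomic background sequences, printed on custom Agilent 4×180K protein-binding microarrays. Arrays were incubated 1 h with ligand-free nuclear receptor dimers in PBS pH 7.4, 2% milk, 0.02% Triton X-100, 1 mM DTT, 0.2 mg/mL BSA and 0.4 mg/ml salmon testes DNA. Antibodies against each partner (one per run) detected binding, and scanned fluorescence was regression-normalized. Binding z-scores use the random background probes as reference.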
# [2] = system: RARg:RXRa (NR concentration 270 nM, RXRa partner concentration 90 nM)
# Summary of the method: as §1
# [3] = system: RARg homodimer (NR concentration 270 nM)
# Summary of the method: as §1
# [4] = system: RXRa DBDmut IVT, anti-RXR (DBD mutation: RXRa K156A/R161A, NR concentration 90 nM)
# Summary of the method: as §1
# [5] = system: RXRa homodimer (NR concentration 180 nM)
# Summary of the method: as §1
# [6] = system: THRa:RXRa (NR concentration 90 nM, RXRa partner concentration 90 nM)
# Summary of the method: as §1
# [7] = system: THRa homodimer (NR concentration 90 nM)
# Summary of the method: as §1
# [8] = system: VDR homodimer (NR concentration 270 nM)
# Summary of the method: as §1
Sequence,PBM binding z-score [1],PBM binding z-score [2],PBM binding z-score [3],PBM binding z-score [4],PBM binding z-score [5],PBM binding z-score [6],PBM binding z-score [7],PBM binding z-score [8]
TCTTGTAGATCAATCGAGGTTAAGAAAGTGCGCT,0.899,0.6,0.164,0.612,1.01,3.5,0.268,0.299
TCGAGTAGGTTACCAATGGGTCATTCAGCTTTCT,2.41,3.58,1.68,0.573,2.18,1.62,-0.434,0.102
GCGACTGCGGCAAAGCAGGTTACCATAAGGTTGG,0.0926,-0.183,-0.487,-0.499,-0.0388,0.953,-0.402,-0.315
AATACAGTGTCACTAGGCCAGAGTAGGTACGAAT,0.565,0.553,0.864,0.0246,0.185,0.145,-0.314,0.0225
AGAATAAGGTTATACGTAGATCAGGGAAGAAAGT,0.925,1.78,1.25,1.2,1.89,2.41,0.789,0.657
GGAATGAGGGCAAGTTGATAGCAGAGTTTGATGG,1.65,1.55,2.21,2.79,1.04,1.85,1.02,2.22
AGTCAAAGTTCACAAGGTAACGTAAGATTCAGCT,3.97,5.73,6.02,4.32,4.74,3.06,0.961,3.66
